This note sets out measurements from PubChem BioAssay (EPA / NIEHS).

Each structure is given as a SMILES string. Activity calls are given as the source filed them. Rule for the calls: active = hit-call score of the fitted dose curve at least 0.9, where 1 is the maximum; inactive = score below 0.9.

One experiment in a line: CCTE_Harrill_HTTr_Viability_MCF7: CCTE's 6-hour Cell Viability Assessment for the High-Throughput Transcriptomics (HTTr) Platform, in MCF-7 cells cultured in DMEM + 10% fetal bovine serum, Harrill Lab (AID 2284010). Put shortly: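 Cells were dosed with chemicals in an eight-point dilution series, imaged 6 hours later for propidium iodide uptake, and the endpoint was analyzed by bidirectional fitting against DMSO as negative control.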
`Cc1c(C(=O)O)c(O)cc2c1C(=O)c1c(O)c([C@@H]3O[C@H](CO)[C@@H](O)[C@H](O)[C@H]3O)c(O)c(O)c1C2=O`: the result was inactive.

`CCCCCCOCCO`: the result was inactive.

As to `CC(=O)OC/C=C(\C)CCC=C(C)C`, the result was inactive.

As to `NC(=O)Cn1c(=O)cc(CCN2CCN(c3nccc4sccc34)CC2)c2ccc(F)cc21`, the outcome was inactive.

Consider `O=[N+]([O-])C(CO)(CO)CO`, for which the outcome was inactive.

Regarding `Oc1ccc2c(c1)OC[C@@H](N1CCC(O)(c3ccc(F)cc3)CC1)[C@H]2O`, the outcome was inactive.

As to `CCCCCCCCCCCCCO`, the outcome was inactive.

As for `CCCCc1ccc2c(n1)[C@@H](c1ccc(OC)cc1C[C@H](C)C(=O)O)[C@H](C(=O)O)[C@H]2c1ccc2c(c1)OCO2`, the outcome was inactive.

The next experiment in a line: CCTE_Harrill_HTTr_Apoptosis_MCF7: CCTE's 6-hour Apoptosis Assessment for the High-Throughput Transcriptomics (HTTr) Platform, in MCF-7 cells cultured in DMEM + 10% fetal bovine serum, Harrill Lab (AID 2284011). A digest of the protocol:
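High-content imaging of CellEvent Caspase 3/7 Green signal follows a six-hour exposure, with eight concentrations per chemical. MCF-7 cells grown in DMEM plus 10% fetal bovine serum; activity fitted in both directions against DMSO.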
With `COC(=O)c1ccc(O)cc1`, the outcome was inactive.

On to `Cc1ccc(C)c(C)c1`, for which the result was inactive.

As to `Cc1nc(C)nc(N2C[C@@H](C)N(c3ccnc([C@@H](C)O)n3)[C@@H](C)C2)n1`, the result was inactive.

For `OC[C@@H](O)[C@@H](O)[C@H](O)[C@H](O)CO`, the result was inactive.

Consider `Oc1ccc2ccccc2c1N=Nc1ccccc1`, for which the outcome was inactive.

Take `Cc1oc(-c2ccccc2)nc1CCOc1cccc2c1ccn2CCC(=O)O`: the outcome was inactive.

Turning to `CC(=O)OCCOCCOCCOC(C)=O`, the result was inactive.

As to `COc1cc(-c2nc(NC(=O)c3cc4cc(C)cc(C)c4n3CC(=O)O)sc2CCC2CCCCC2)c(OC)cc1Cl`, the outcome was inactive.

For `CCCCN(CCCC)CCCC`, the outcome was inactive.

In the case of `Cc1cccc(Nc2cc(Cl)nc(SCC(=O)O)n2)c1C`, the result was inactive.

Consider `CCCCCCCCCCCCCCCC`, for which the result was inactive.

As for `O=C(N[C@@H](Cc1ccccc1)[C@@H](O)C(=O)N1C[C@@H](O)[C@@H](O)C1)c1cc2cc(Cl)ccc2[nH]1`, the result was inactive.

On to `CCCCCCCCCCCC(=O)OC`, for which the result was inactive.

Consider `CCCCCCCCCCC`, for which the outcome was inactive.

On to `Cc1cc(NC(=O)C(=O)O)cc(C)c1Oc1ccc(O)c2c1CCC2`, for which the result was inactive.

On to `CCc1c(C(=O)NN2CCCCC2)nn(-c2ccc(Cl)cc2Cl)c1-c1ccc(Br)cc1`, for which the result was inactive.

Regarding `COCCOC[C@H](CC1(C(=O)NC2CCC(C(=O)O)CC2)CCCC1)C(=O)Oc1ccc2c(c1)CCC2` (stereo partly specified), the result was inactive.

With `O=C(O)Cc1ccccc1Nc1c(Cl)cccc1Cl`, the result was inactive.

Consider `C1CCC(SSC2CCCCC2)CC1`, for which the outcome was inactive.

Turning to `Cc1nc(-c2ccc3c(c2)CCN(CCC2CCC(NC(=O)/C=C/c4ccc(F)cc4)CC2)CC3)no1` (stereo unspecified), the outcome was inactive.

Turning to `Cc1c(C(=O)O)c(O)cc2c1C(=O)c1c(O)c([C@@H]3O[C@H](CO)[C@@H](O)[C@H](O)[C@H]3O)c(O)c(O)c1C2=O`, the outcome was inactive.

On to `CCCCCCOCCO`, for which the outcome was inactive.

`CC(=O)OC/C=C(\C)CCC=C(C)C`: the result was inactive.

`NC(=O)Cn1c(=O)cc(CCN2CCN(c3nccc4sccc34)CC2)c2ccc(F)cc21`: the result was inactive.

With `O=[N+]([O-])C(CO)(CO)CO`, the outcome was inactive.

Take `Oc1ccc2c(c1)OC[C@@H](N1CCC(O)(c3ccc(F)cc3)CC1)[C@H]2O`: the result was inactive.

As to `CCCCCCCCCCCCCO`, the result was inactive.

`CCCCc1ccc2c(n1)[C@@H](c1ccc(OC)cc1C[C@H](C)C(=O)O)[C@H](C(=O)O)[C@H]2c1ccc2c(c1)OCO2`: the outcome was inactive.
